# Reference: PubChem BioAssay (NCATS)
# Inconclusive results are not listed. Entries that show only a call come without a potency. Unmarked numbers belong to inactive results. The source made the active and inactive calls. Calls come from the whole dose curve; as a rule, active = well fitted cell-killing curve with a large enough effect; inconclusive = small, poorly fitted or top-dose-only effect; inactive = flat fitted curve, though single readings scatter.
# Assay: HEK-293 Cancer Cell Toxicity qHTS against the NCATS CANVASS Library (AID 1347355); note: nearly all actives have a fitted effect of over 65% in size
# Conditions: HEK-293 viability, CellTiter-Glo luminescence, 72 h; series mostly up to 46.1 µM
# From the text: Natural products and their derivatives continue to be wellsprings of nascent therapeutic potential. However, many laboratories have limited resources for biological evaluation, leaving their previously isolated or synthesized compounds largely or completely untested. To address this issue, the Canvass library of natural products was assembled (https://tripod.nih.gov/canvass), in collaboration with academic and industry researchers, for quantitative high-throughput screening (qHTS) across a diverse set of cell-based and biochemical assays. The pure (>85% purity by liquid chromatography/mass spectrometry [LC/MS]) Canvass library of 346 natural products were submitted by 45 academic laboratories and companies around the world. We collected pure natural products to circumvent deconvolution and structure elucidation due to time and resource limitations. The library was formatted into 1536-well plates and evaluated in 50 qHTS (in an 11-pnt concentration series) bioassays with broad scope of disease-relevant mechanisms. The resulting data set from 50 different assays was then systematically analyzed to identify overall trends and specific natural products with interesting biological activities. Reported herein are the results of each individual qHTS and their corresponding assay protocol. National Center for Advancing Translational Sciences (NCATS), Rockville, MD National Institute of Health (NIH), Bethesda, Maryland
# Cancer Cell Toxicity COV-362, OV-KATE, OV-SAHO, UWB1.289, UWB1.289-WTBRCA1, HEK-293, HPAF-II, Panc-1005, SW1088, and U-118MG-screen protocol. 1. In a 1536 well, white solid bottom tissue culture plates (Corning 7494), corresponding cells (COV-362, OV-KATE, OV-SAHO, UWB1.289, UWB1.289-WTBRCA1, HEK-293, HPAF-II, Panc-1005, SW1088, or U-118MG) were dispensed in each well at a final concentration of 1000 cells / well (6uL volume) using the Multidrop Combi (Thermo Fisher Scientific) dispenser. 2. The plates were incubated for 4 hours at 37 degrees C/5% CO2/95% Rh. 3. Compounds were pin transferred (~23nL volume) via Wako Pin-tool (Wako Automation, Richmond VA) equipped with a 1536 pin head. The assay plates were treated with compounds in an 11-pnt concentration series with a final concentration range of […] to 85uM. 4. Bortezomib was used as a single dose control (0.5mM column 4, rows 1 - 32) at a final concentration of 1.9uM and as a 16pnt titration (1mM; 1:2 dilution; 16-points; n = 2; column 3, rows 1 - 32) with final concentration range of 0.1nM - 3.8uM. 5. The assay plates were incubated for 72 hours at 37 degrees C/5% CO2/95% Rh. 6. 3uL CellTiter-Glo detection reagent was then added to the plates (columns 2 - 48, rows 1 - 32) and incubated at room temperature for additional 15min. 7. Luminescence signal was acquired via the ViewLux plate reader (PerkinElmer) using a clear filter, 2 second exposure and 2x binning settings.
# Potency is the fitted concentration of half-maximal effect.
Compound,Potency,"activity change, negative = cytotoxicity"
C/C=C/[C@H]1[C@H]2C(=O)c3c(O)c(C)c(O)c(C)c3[C@]1(C(=O)O)C(=O)C=C2C,inactive,–
CCC(=O)N[C@@H](C[C@H](C)C(Cl)(Cl)Cl)C(=O)N1C(=O)C=C(OC)[C@@H]1C[C@H](C)CCl,inactive,–
CC(C)=CCCC(C)(O)[C@H]1CC=C(C)C(O)C1 (stereo not given in full),inactive,–
CC[C@@H]1C[C@@]2(CC)OC(=O)[C@@]3(CC)[C@H](CC)[C@@H]1[C@@H]23,inactive,–
C[C@@]12CCC[C@@](C)(C(=O)O)[C@H]1CC[C@@]13C[C@@H](CC[C@H]12)[C@](C)(O)C3,inactive,–
C=C1[C@@]2(C)CC3C4(C)CCC(O)C(C)(C)C4CCC3(C)[C@]1(C(=O)OC)C(=O)C(C)(O)C2=O (stereo not given in full),inactive,–
O=c1cc(-c2ccc(O)cc2)oc2cc(O)c([C@@H]3OC(CO)[C@H](O)[C@@H](O)[C@H]3O)c(O)c12 (stereo not given in full),inactive,–
CC(=O)c1c(C)cc2c(c1O)C(=O)c1c(O)cc(O)cc1C2=O,inactive,–
C=C1C[C@H]2O[C@@H]3[C@@H]4[C@H](CC[C@@](C)(O)[C@@H]42)[C@H](C)COC3(C)[C@@H](OC(=O)CCCCCCC)C[C@H]1O (stereo not given in full),23.5 µM (active),–
COc1cc(C2C3=C(Cc4cc5c(cc42)OCO5)C(=O)OC3)cc(OC)c1OC (stereo not given),0.059 µM (active),–
O=Cc1ccc2n1C[C@]1(C[C@H](O)[C@@H](CO)O1)OC2,inactive,–
C=C(Cl)[C@](Cl)(CBr)CC[C@@H](Br)C(C)(C)Cl,9.35 µM (active),–
CO[C@@H]1[C@H](O)[C@@H](C)O[C@@H](OC[C@@H]2C(C)OC(=O)/C=C/[C@H](C)C(O[C@@H]3O[C@H](C)CC4(OC(=O)O[C@@H]4C)C3O)[C@@H](C)CC(C)C(=O)/C=C/[C@H]3OC23)[C@@H]1OC (stereo not given in full),20.9 µM (active),–
COC(=O)[C@@]1(C)CCC[C@]2(C)c3cc(OC)ccc3CC[C@@H]12,inactive,–
COc1cc(O)c(C(=O)[C@@H]2[C@H](CC=C(C)C)C(C)=CC[C@H]2c2ccccc2)c(O)c1,20.9 µM (active),–
C=C(C)C(=O)O[C@H]1C[C@@]2(C)OC(=CC2=O)/C(C)=C\[C@H]2OC(=O)C(=C)[C@H]12,1.05 µM (active),–
C/C=C1/CN2C3CC1C1C=CC(=O)N4c5ccccc5[C@@]3(C[C@@H]2C2=C[C@H]3C5CC6N(CC[C@@]67c6ccccc6N(C2=O)[C@@H]37)C/C5=C/C)[C@H]14 (stereo not given in full),9.35 µM (active),–
CC1(C)CC[C@]2(CO)CC[C@]3(C)C(=CCC4[C@@]5(C)CC[C@H](O)C(C)(C)C5CC[C@]43C)C2C1 (stereo not given in full),inactive,–
O=C1CC(c2ccc(O)cc2)Oc2cc(O)ccc21 (stereo not given),inactive,–
CC(C)=CCC[C@]1(C)[C@H]2CC(=O)[C@@]3(CO3)[C@@H]1C2,inactive,–

Compound,Potency,"activity change, negative = cytotoxicity"
Cc1cc(O)cc2c1C(=O)c1c(O)cc(O)cc1C2=O,inactive,–
C/C=C1/C2=CCCN3C(=O)O[C@H]([C@H]1O)[C@H]23,inactive,–
Cc1cc(C)c(O)c(C(=O)CC2CC(=O)NC(=O)C2)c1,3.72 µM (active),–
C=C1CCC2C(C)(C(=O)O)CCC(CC/C(C)=C/C(=O)NC(CCC(N)=O)C(=O)O)[C@@]2(C)C1 (stereo not given in full),inactive,–
[C-]#[N+][C@@]12C(=O)[C@@H]3[C@@H](O[C@@]4(C(=O)N(C)c5cccc1c54)C3(C)C)C(=O)[C@@]2(C)C=C,inactive,–
CCC(C)=C1OC(=O)[C@H](C)[C@H](O)[C@H](Cc2cccnc2)NC(=O)C(NC(=O)c2ncccc2O)C(C)OC1=O (stereo not given in full),inactive,–
COc1ccc([C@@H]2CC(=O)c3c(cc(O)c(C/C=C(\C)CCC=C(C)C)c3O)O2)cc1,–,-14.6% [at 9.19 µM]
CC[C@H]1[C@@H](C)[C@@H](c2cc(OC)c(OC)cc2OC)[C@H](C)[C@@H](c2cc(OC)c(OC)cc2OC)[C@@]12C=C(OC)C(=O)C=C2OC,14.8 µM (active),–
CCC(=O)CCCCC[C@@H]1NC(=O)[C@H]2CCCCN2C(=O)[C@H](C(C)C)NC(=O)[C@H](Cc2cn(OC)c3ccccc23)NC1=O,5.26 µM (active),–
C/C(=C\[C@@H](C)CC/C=C/CC/C=C/C(=O)O)[C@H](O)[C@H](C)C(=O)CCCC1CC(=O)NC(=O)C1,inactive,–
C/C=C/c1cc2c(c(=O)o1)C(=O)[C@@H](O)[C@H](C)O2,9.35 µM (active),–
C/C(=C\[C@H](C)C(=O)C[C@H](O)CC1CC(=O)NC(=O)C1)[C@@H]1OC(=O)CCCC/C=C/[C@@H](O)C[C@@H]1C,9.35 µM (active),–
CN1CC[C@]23c4ccccc4N[C@H]1[C@]21CCN(C)[C@H]3Nc2ccccc21,inactive,–
C[C@@]1(CCC(=O)Nc2c(O)ccc(C(=O)O)c2O)C(=O)C=C[C@]23C[C@H]4C[C@H](O[C@@]4(C)C2)C31 (stereo not given in full),inactive,–
COc1ccc([C@@H]2c3cc4c(cc3C(=O)[C@H](C)C2C)OCO4)cc1OC (stereo not given in full),18.7 µM (active),–
CC(=O)Oc1cc2c(c(OC(C)=O)c1C1CCc3cc(Cl)c(Cl)n31)C(=O)n1c-2cc(Cl)c1Cl (stereo not given),16.6 µM (active),–
C/C=C(/C)c1cc(O)c(C)c2c1Oc1cc(O)cc(C)c1C(=O)O2,inactive,–
C=CC(CCCCC)C1C(=O)NC(=O)C1C(=O)C1C2C(C)CC(C(=O)O)CC2CC1(O)C(=O)/C=C/C (stereo not given),inactive,–
C/C=C(/CO)C(=O)O[C@@H]1[C@H](O)[C@@H](C(=O)OC)O[C@@H]2C[C@H]3OC(n4cnc5c(N)ncnc54)[C@H](OC)[C@H]3O[C@@]12O (stereo not given in full),inactive,–
C=C[C@](Cl)(CBr)CCC=C(C)C,inactive,–
